In PMC10812921, “Transcriptional Coactivator BOB1 (OBF1, OCA-B) Modulates the Specificity of DNA Recognition by the POU-Domain Factors OCT1 and OCT2 in a Monomeric Configuration”:

Experiments:
[1] = biological target: POU1 (OCT1 POU domain) (human, UniProt P14859 260-458); experiment: EMSA-SELEX-seq; no BOB1; 20 mM Tris-HCl pH 7.6, 140 mM NaCl, 10% glycerol, 0.5 mM EDTA, 0.05% Triton X-100, 0.1 mg/mL BSA, 0.1 mg/mL poly(dI-dC), 5 mM DTT, room temperature, 20 min; high values mean tight binding; conditions: protein: recombinant; dsDNA, one strand shown
Method in brief: (§1)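 Binding preference is the percentage of sequenced 8-mers matching a motif pattern. Tagged POU-domain proteins expressed in E. coli BL21 were purified under denaturing conditions and renatured. For binding, 30 ng protein met 300 ng of a PCR-amplified double-stranded random 35-nt library, with or without 28 ng coactivator protein, in 20 μL Tris–HCl pH 7.6 binding buffer for 20 min at RT. Complex bands were cut from native 6% PAGE, eluted and PCR-amplified over four rounds, then Illumina-sequenced.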

[2] = biological target: T1, POU2 (OCT2 POU domain) (human, UniProt P09086 175-386); experiment: as above; conditions: protein: recombinant; dsDNA, one strand shown
T1 sequence: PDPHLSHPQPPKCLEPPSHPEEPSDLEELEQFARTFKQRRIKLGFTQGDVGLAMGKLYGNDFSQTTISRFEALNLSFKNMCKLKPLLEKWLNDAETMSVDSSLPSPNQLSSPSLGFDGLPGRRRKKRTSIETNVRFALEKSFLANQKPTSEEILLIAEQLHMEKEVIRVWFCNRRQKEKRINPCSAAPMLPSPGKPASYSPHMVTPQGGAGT
Method in brief: as §1

[3] = biological target: POU1 (OCT1 POU domain);BOB1 (OBF1, OCA-B) (human;human, UniProt P14859;Q16633 260-458;1-256, |); experiment: EMSA-SELEX-seq; with BOB1 (ternary complex band); 20 mM Tris-HCl pH 7.6, 140 mM NaCl, 10% glycerol, 0.5 mM EDTA, 0.05% Triton X-100, 0.1 mg/mL BSA, 0.1 mg/mL poly(dI-dC), 5 mM DTT, room temperature, 20 min; high values mean tight binding; conditions: protein: recombinant;recombinant; copies: 1;1; dsDNA, one strand shown
Method in brief: as §1

[4] = biological target: T2, POU2 (OCT2 POU domain);BOB1 (OBF1, OCA-B) (human;human, UniProt P09086;Q16633 175-386;1-256, |); experiment: as above; conditions: protein: recombinant;recombinant; copies: 1;1; dsDNA, one strand shown
T2 sequence 1: T1 sequence
T2 sequence 2: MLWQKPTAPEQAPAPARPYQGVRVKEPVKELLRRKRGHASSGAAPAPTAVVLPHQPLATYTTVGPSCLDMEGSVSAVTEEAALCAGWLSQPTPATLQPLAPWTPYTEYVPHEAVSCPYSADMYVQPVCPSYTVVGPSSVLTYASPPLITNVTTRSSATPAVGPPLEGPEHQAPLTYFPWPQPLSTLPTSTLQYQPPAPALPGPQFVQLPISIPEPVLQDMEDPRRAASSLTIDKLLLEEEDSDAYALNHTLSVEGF
Method in brief: as §1

POU1 (OCT1 POU domain), sequence (P14859 260-458): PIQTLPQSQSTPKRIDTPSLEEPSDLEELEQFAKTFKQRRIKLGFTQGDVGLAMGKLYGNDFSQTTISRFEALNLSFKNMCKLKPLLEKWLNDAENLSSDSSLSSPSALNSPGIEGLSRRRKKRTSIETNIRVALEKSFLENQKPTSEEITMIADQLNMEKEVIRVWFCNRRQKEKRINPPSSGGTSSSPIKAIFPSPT

Sequence | binding signal [1] | binding signal [2] | binding signal [3] | binding signal [4]
ACTCGAAC | 0.016 % of ANNNNAAN 8-mers | 0.0184 % of ANNNNAAN 8-mers | 0.0113 % of ANNNNAAN 8-mers | 0.0198 % of ANNNNAAN 8-mers
ACAGGAAA | 0.0526 % of ANNNNAAN 8-mers | 0.0506 % of ANNNNAAN 8-mers | 0.0702 % of ANNNNAAN 8-mers | 0.0603 % of ANNNNAAN 8-mers
ACACTAAT | 0.0568 % of ANNNNAAN 8-mers | 0.0811 % of ANNNNAAN 8-mers | 0.0316 % of ANNNNAAN 8-mers | 0.0438 % of ANNNNAAN 8-mers
AGGGAAAC | 0.0648 % of ANNNNAAN 8-mers | 0.0518 % of ANNNNAAN 8-mers | 0.0991 % of ANNNNAAN 8-mers | 0.0413 % of ANNNNAAN 8-mers
ATGTAAAG | 0.489 % of ANNNNAAN 8-mers | 0.393 % of ANNNNAAN 8-mers | 0.489 % of ANNNNAAN 8-mers | 0.477 % of ANNNNAAN 8-mers
AGAAGAAG | 0.029 % of ANNNNAAN 8-mers | 0.0547 % of ANNNNAAN 8-mers | 0.0379 % of ANNNNAAN 8-mers | 0.0454 % of ANNNNAAN 8-mers
AGATGAAG | 0.0328 % of ANNNNAAN 8-mers | 0.0368 % of ANNNNAAN 8-mers | 0.0316 % of ANNNNAAN 8-mers | 0.0297 % of ANNNNAAN 8-mers
ATTGAAAA | 0.09 % of ANNNNAAN 8-mers | 0.076 % of ANNNNAAN 8-mers | 0.0925 % of ANNNNAAN 8-mers | 0.0627 % of ANNNNAAN 8-mers
AAGCCAAA | 0.0305 % of ANNNNAAN 8-mers | 0.0414 % of ANNNNAAN 8-mers | 0.0464 % of ANNNNAAN 8-mers | 0.0256 % of ANNNNAAN 8-mers
AAGAGAAT | 0.0728 % of ANNNNAAN 8-mers | 0.0806 % of ANNNNAAN 8-mers | 0.0738 % of ANNNNAAN 8-mers | 0.0553 % of ANNNNAAN 8-mers
AATCCAAT | 0.0507 % of ANNNNAAN 8-mers | 0.0552 % of ANNNNAAN 8-mers | 0.0605 % of ANNNNAAN 8-mers | 0.0504 % of ANNNNAAN 8-mers
ACGTTAAG | 0.037 % of ANNNNAAN 8-mers | 0.0414 % of ANNNNAAN 8-mers | 0.039 % of ANNNNAAN 8-mers | 0.0405 % of ANNNNAAN 8-mers
AGCCGAAG | 0.0168 % of ANNNNAAN 8-mers | 0.0201 % of ANNNNAAN 8-mers | 0.0195 % of ANNNNAAN 8-mers | 0.0182 % of ANNNNAAN 8-mers
ATTATAAG | 0.121 % of ANNNNAAN 8-mers | 0.163 % of ANNNNAAN 8-mers | 0.0843 % of ANNNNAAN 8-mers | 0.0966 % of ANNNNAAN 8-mers
AGGTCAAA | 0.0587 % of ANNNNAAN 8-mers | 0.0403 % of ANNNNAAN 8-mers | 0.0632 % of ANNNNAAN 8-mers | 0.0421 % of ANNNNAAN 8-mers
ATCATAAT | 0.131 % of ANNNNAAN 8-mers | 0.164 % of ANNNNAAN 8-mers | 0.0706 % of ANNNNAAN 8-mers | 0.0636 % of ANNNNAAN 8-mers
ATGGAAAT | 0.943 % of ANNNNAAN 8-mers | 0.723 % of ANNNNAAN 8-mers | 0.958 % of ANNNNAAN 8-mers | 0.982 % of ANNNNAAN 8-mers
AAGCAAAA | 0.142 % of ANNNNAAN 8-mers | 0.0898 % of ANNNNAAN 8-mers | 0.204 % of ANNNNAAN 8-mers | 0.106 % of ANNNNAAN 8-mers
ACCCGAAA | 0.0172 % of ANNNNAAN 8-mers | 0.019 % of ANNNNAAN 8-mers | 0.0168 % of ANNNNAAN 8-mers | 0.014 % of ANNNNAAN 8-mers
ATGTCAAA | 0.0744 % of ANNNNAAN 8-mers | 0.0673 % of ANNNNAAN 8-mers | 0.0745 % of ANNNNAAN 8-mers | 0.0652 % of ANNNNAAN 8-mers
AAGTAAAT | 0.19 % of ANNNNAAN 8-mers | 0.146 % of ANNNNAAN 8-mers | 0.227 % of ANNNNAAN 8-mers | 0.147 % of ANNNNAAN 8-mers
AAGTTAAG | 0.0568 % of ANNNNAAN 8-mers | 0.0742 % of ANNNNAAN 8-mers | 0.0539 % of ANNNNAAN 8-mers | 0.0636 % of ANNNNAAN 8-mers
ATGGTAAA | 0.182 % of ANNNNAAN 8-mers | 0.191 % of ANNNNAAN 8-mers | 0.105 % of ANNNNAAN 8-mers | 0.106 % of ANNNNAAN 8-mers
ACTCTAAT | 0.0488 % of ANNNNAAN 8-mers | 0.0604 % of ANNNNAAN 8-mers | 0.0316 % of ANNNNAAN 8-mers | 0.0405 % of ANNNNAAN 8-mers
AATTTAAA | 0.913 % of ANNNNAAN 8-mers | 0.793 % of ANNNNAAN 8-mers | 0.303 % of ANNNNAAN 8-mers | 0.312 % of ANNNNAAN 8-mers
ATATGAAT | 0.243 % of ANNNNAAN 8-mers | 0.316 % of ANNNNAAN 8-mers | 0.122 % of ANNNNAAN 8-mers | 0.141 % of ANNNNAAN 8-mers
ACTCTAAG | 0.0214 % of ANNNNAAN 8-mers | 0.0224 % of ANNNNAAN 8-mers | 0.0258 % of ANNNNAAN 8-mers | 0.0206 % of ANNNNAAN 8-mers
AGAGTAAC | 0.0206 % of ANNNNAAN 8-mers | 0.0322 % of ANNNNAAN 8-mers | 0.0234 % of ANNNNAAN 8-mers | 0.0264 % of ANNNNAAN 8-mers
ACAATAAA | 0.0481 % of ANNNNAAN 8-mers | 0.0495 % of ANNNNAAN 8-mers | 0.0453 % of ANNNNAAN 8-mers | 0.0396 % of ANNNNAAN 8-mers
AGCGTAAC | 0.0168 % of ANNNNAAN 8-mers | 0.0207 % of ANNNNAAN 8-mers | 0.0144 % of ANNNNAAN 8-mers | 0.0149 % of ANNNNAAN 8-mers
